Measured values taken from PubChem BioAssay AID720519 (National Center for Advancing Translational Sciences (NCATS), 2013).
Results filed as inconclusive are left out. Values without a mark were called inactive. Activity calls are given as the source filed them. The call rests on the fitted dose curve; in most records, active means well fitted activation curve with a large enough effect; inconclusive means small, poorly fitted or top-dose-only effect; inactive means flat fitted curve, though single readings scatter.

Test: qHTS for Inhibitors of Cell Surface uPA Generation: Confirmatory Assay for Cherry-picked Compounds; on inhibition: 0% is about no effect
Conditions: cell surface uPA activity generation, qHTS confirmation; series mostly up to 115 µM; inhibition: at the top concentration
Method in brief: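 RAW 264.7 cells at 4000/well, incubated overnight, then treated with compounds. After 24 h at 37 C, viability was read by ATPlite luminescence. An increase in signal indicates blocked uPA-dependent LF entry.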
Potency means the concentration at half of the fitted maximal effect.

SMILES | inhibition | Potency
Cc1ccc2cccc(OCCCOc3ccccc3CO)c2n1 | 2.51% | 
Cc1cc(C)n(-c2cc(C(=O)O)cc(C(=O)O)c2)n1 | -1.53% | 
COc1ccccc1CN1CC(C(=O)NCc2cccc(C)n2)CCC1=O (centres undefined) | -2.28% | 
CN(C(=O)CCn1c(=S)oc2ccccc21)c1ccc(F)cc1 | 1.34% | 
CCOc1cc(/C=N/Nc2cc(C)nc3ccc(C)cc23)ccc1O | -1.72% | 
COc1ccc(CC(=O)OCC(=O)NNC(=O)c2ccccc2)cc1 | -3.04% | 
COc1ccc(N2CCN(S(=O)(=O)c3ccc4c(c3)NC(=O)CS4)CC2)cc1 | -0.636% | 
Cc1ccc(C2=NS(=O)(=O)N(C)C(C(=O)NC3CCCC3)=C2)cc1 | -1.27% | 
CCc1ccc(S(=O)(=O)NCCc2cn3cccc(C)c3n2)s1 | -2.57% | 
Cc1cccc(C)c1NC(=O)c1c(O)c2ccccc2[nH]c1=O | -3.96% | 
CCN(CC)CCNC(=O)/C(=C/c1cn(CC)c2ccccc12)NC(=O)c1cc(OC)c(OC)c(OC)c1 | 0.948% | 
O=C(Nc1ccc(S(=O)(=O)N2CCOCC2)cc1)c1cc(-c2ccccc2O)n[nH]1 | -1.36% | 
COC(=O)[C@H](CC(C)C)N(Cc1ccccc1)S(=O)(=O)N(Cc1ccc(OC)cc1)[C@@H](CC(C)C)C(=O)OC | 0.302% | 
CC1(C(=O)OCC(=O)Nc2ccc(Cl)cn2)CC1(Cl)Cl (centres undefined) | 5.87% | 
COc1cc(OC)cc(C(=O)NC(C(=O)Nc2ccc3c(c2)CCC3)C(C)C)c1 (centres undefined) | -0.295% | 
COc1ccc(/C(N)=N/OC(=O)Cc2ccccc2OC)cc1 | -0.507% | 
COc1ccc(N(CN2C(=O)c3ccccc3C2=O)C(=O)C(C)C)cc1 | -1.14% | 
COc1cccc(C(=O)Cn2c(NCCCO)nc3ccccc32)c1 | -1.59% | 
CC(C)(C)S(=O)(=O)N1C[C@H]2CC/C=C\C/C(c3ccccc3)=C\2[C@@H]1CCO | -0.435% | 
C[C@H](CO)N1C[C@H](C)[C@@H](CN(C)C(=O)Nc2ccccc2)Oc2ccc(NC(=O)Cn3cnnn3)cc2C1=O | -0.16% | 

SMILES | inhibition | Potency
C/C=C(/C(=C/C)c1ccc(O)cc1)c1ccc(O)cc1 | -3.36% | 
CCO[C@H]1OC(C(=O)N2CCCCCCC2)=C[C@@H](c2ccc(C(F)(F)F)cc2)[C@@H]1CCCO | -2.91% | 
COc1cc2c(OC(C)=O)c3c(c(-c4ccc5c(c4)OCO5)c2cc1OC)C(=O)OC3 |  | 2.33 µM (active)
COc1cc(NS(=O)(=O)c2ccc(NC(=S)NC(=O)COc3ccccc3OC)cc2)nc(OC)n1 | -0.876% | 
COc1cccc2c1Oc1ncccc1N(C(=O)CCC(=O)NCc1ccc(C)cc1)C2 | -1.4% | 
CC(C)NC(=O)NC(=O)CN1C(=O)NC(Cc2c[nH]c3ccccc23)C1=O (centres undefined) | -2.11% | 
Cc1cccc(C(=O)NCC(=O)OCC(=O)NC2CCCCCCC2)c1 | 1.31% | 
CN(C)S(=O)(=O)c1ccc(NC(=O)COC(=O)CC2CC3CCC2C3)cc1 (centres undefined) | 0.968% | 
CC(=O)Nc1ccc(NC(=O)CCCCCN2C(=O)c3ccccc3C2=O)cc1 | -1.19% | 
CC(C)(C)NC(=O)C(c1cccs1)N(C(=O)c1csnn1)c1ccccc1F (centres undefined) | -1.14% | 
CN1CCN(c2ccc(S(=O)(=O)N3CCOCC3)cc2NC(=O)CSCc2ccccc2)CC1 | 0.329% | 
O=C(NCC1CCCO1)c1ccc(NC(=O)c2ccc([N+](=O)[O-])cc2)cc1 (centres undefined) | -0.412% | 
O=C(COc1cccc2ccccc12)NNC(=O)c1cnccn1 | -2.03% | 
CC(C)(C)C(=O)NCCc1nc2ccccc2n1CC(=O)c1ccc(Cl)cc1 | -2.45% | 
COc1cccc(NC(=O)CN(C)C(=O)c2csc3c2CCCC3)c1 | 2.11% | 
CC/C(=N\Nc1ccccc1[N+](=O)[O-])c1ccc(O)cc1 | -2% | 
Cc1[nH]c2ccccc2c1C(=O)C(C)OC(=O)c1ccccc1NCCO (centres undefined) | -3.62% | 
CCN(CC)CCCNC(=O)c1cn(C)c(=O)c2c1c1ccccc1n2C | 5.19% | 
CCCN1CCN(CC(=O)Nc2nncs2)CC1 | 1.56% | 
